PubChem BioAssay AID2284383 (EPA ToxCast)
Results filed as inconclusive are left out. Active and inactive are the calls of the source. The calls were made as follows: active = hit-call score of the fitted dose curve at least 0.9, where 1 is the maximum; inconclusive = response in the unintended direction; inactive = score below 0.9.

target: human Retinoic Acid Receptor gamma (RARg) Agonism, RARG (gene 5916) (UniProt P13631); experiment: ERF_TW_NR_COA_hRARG: Eurofins (ERF) Nuclear Receptor (NR) Functional Coactivator Assay for human Retinoic Acid Receptor gamma (RARg) Agonism
Procedure: ERF_TW_NR_COA_hRARG is a biochemical, single-readout assay that uses extracted gene-proteins in a cell-free assay. Measurements were taken 16 hours after chemical dosing in a 96-well plate. […] It is designed to measure FRET using a type of binding reporter as detected by fluorescence intensity of AM580 with fluorimetry technology.Data from the assay component ERF_TW_NR_COA_hRARG was analyzed at the assay endpoint, ERF_TW_NR_COA_hRARG, in the positive analysis fitting direction relative to DMSO as the negative control and baseline of activity. Using a type of binding reporter, gain-of-signal activity can be used to understand changes in binding as they relate to gene RARG. To generalize the intended target to other relatable targets, this assay endpoint is annotated to the nuclear receptor intended target family, where the subfamily is non-steroidal.
Human recombinant retinoic acid receptor […] (RARgamma) receptors expressed in bacteria are used. Test compound and/or vehicle is incubated with the 25 nM receptors and binding buffer in modified Tris-HCl buffer pH 7.4 for 16 hours at 4C. Determination of the amount of complex formed is read spectrofluorimetrically (excitation:337 nm, emission:620/665 nm). Test compound-induced increase in fluorescence by 50 percent or more (>/= 50%) relative to the 0.3 uM AM580 response indicates possible RARgamma receptor agonist activity. […] Membrane protein may change from lot to lot, the concentration used will be adjusted if necessary.

human Retinoic Acid Receptor gamma (RARg) Agonism, RARG (gene 5916), sequence (P13631 whole entry, looked up): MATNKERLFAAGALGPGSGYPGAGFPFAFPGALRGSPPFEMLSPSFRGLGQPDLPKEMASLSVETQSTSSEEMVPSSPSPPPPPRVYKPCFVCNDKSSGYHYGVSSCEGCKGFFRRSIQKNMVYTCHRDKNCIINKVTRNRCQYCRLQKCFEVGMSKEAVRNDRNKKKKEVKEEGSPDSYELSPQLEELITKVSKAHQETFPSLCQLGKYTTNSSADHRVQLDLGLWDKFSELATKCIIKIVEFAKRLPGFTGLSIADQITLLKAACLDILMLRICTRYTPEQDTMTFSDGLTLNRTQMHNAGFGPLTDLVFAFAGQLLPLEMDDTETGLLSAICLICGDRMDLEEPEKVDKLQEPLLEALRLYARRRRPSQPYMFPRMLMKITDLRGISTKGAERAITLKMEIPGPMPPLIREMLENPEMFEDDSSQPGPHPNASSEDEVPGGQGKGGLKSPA

Compound | AC50 | outcome
ClC1=C(Cl)[C@]2(Cl)[C@@H]3[C@H]4C[C@H]([C@@H]5O[C@H]45)[C@@H]3[C@@]1(Cl)C2(Cl)Cl | 6.15 µM (active) | 
ClC1=C(Cl)[C@]2(Cl)[C@@H]3[C@@H]4C[C@@H]([C@H]5O[C@@H]45)[C@@H]3[C@@]1(Cl)C2(Cl)Cl | 6.6 µM (active) | 
Cc1ccc2cc3c(ccc4ccccc43)c3c2c1CC3 |  | inactive
